The supplement of paper PMC8728848
About 410 targets per protein were measured; listed, in parts, are those with the strongest signals and a random draw of the rest.

Assays:
Assay in all cases: glycan array binding signal (z-score within array); higher = stronger binding
Conditions in all cases: glycan notation: IUPAC condensed, linker removed
[1] = target: Fuc(a1-2)Gal(b1-3)GalNAc(b1-3)Gal(a1-4)Gal(b1-4)Glc
In short: (§1)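 Glycan array data were curated from 3228 arrays in the Consortium for Functional Glycomics database and kept only where the protein sequence was available. Glycan names were converted to IUPAC-condensed notation, and columns mapping to the same glycan were averaged. The binding signal is a within-array Z-score, averaged across arrays of the same protein sequence at different concentrations or buffers and across linkers. Negative Z-scores can be read as non-binding.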

[2] = target: Fuc(a1-2)Gal(b1-3)GlcNAc(b1-3)[Neu5Ac(a2-6)Gal(b1-4)GlcNAc(b1-6)]Gal(b1-4)Glc
In short: as §1

[3] = target: Fuc(a1-2)Gal(b1-3)GlcNAc6S
In short: as §1

[4] = target: Fuc(a1-2)Gal(b1-3)[Fuc(a1-4)]GlcNAc(b1-2)Man(a1-3)[Fuc(a1-2)Gal(b1-3)[Fuc(a1-4)]GlcNAc(b1-2)Man(a1-6)]Man(b1-4)GlcNAc(b1-4)[Fuc(a1-6)]GlcNAc(b1-4)[Fuc(a1-6)]GlcNAc
In short: as §1

Fuc(a1-2)Gal(b1-4)GlcNAc = target: Fuc(a1-2)Gal(b1-4)GlcNAc
In short: as §1

[5] = target: Fuc(a1-2)Gal(b1-4)GlcNAc(b1-3)Gal(b1-4)GlcNAc(b1-2)Man(a1-3)[Fuc(a1-2)Gal(b1-4)GlcNAc(b1-3)Gal(b1-4)GlcNAc(b1-2)Man(a1-6)]Man(b1-4)GlcNAc(b1-4)GlcNAc
In short: as §1

[6] = target: Fuc(a1-2)Gal(b1-4)GlcNAc(b1-3)Gal(b1-4)GlcNAc(b1-3)Gal(b1-4)GlcNAc
In short: as §1

[7] = target: Fuc(a1-2)Gal(b1-4)[Fuc(a1-3)]GlcNAc
In short: as §1

[8] = target: Fuc(a1-2)Gal(b1-4)[Fuc(a1-3)]GlcNAc(b1-3)GalNAc
In short: as §1

[9] = target: Fuc(a1-2)[Gal(a1-4)]Gal(b1-4)GlcNAc
In short: as §1

[10] = target: Fuc(a1-2)[GalNAc(a1-3)]Gal(b1-3)GalNAc(a1-3)[Fuc(a1-2)]Gal(b1-4)GlcNAc
In short: as §1

[11] = target: Fuc(a1-2)[GalNAc(a1-3)]Gal(b1-3)GalNAc(b1-3)Gal(a1-4)Gal(b1-4)Glc
In short: as §1

[12] = target: Fuc(a1-2)[GalNAc(a1-3)]Gal(b1-4)GlcNAc(b1-2)Man(a1-3)[Fuc(a1-2)[GalNAc(a1-3)]Gal(b1-4)GlcNAc(b1-2)Man(a1-6)]Man(b1-4)GlcNAc(b1-4)GlcNAc
In short: as §1

[13] = target: Fuc(a1-2)[GalNAc(a1-3)]Gal(b1-4)GlcNAc(b1-3)[Fuc(a1-2)[GalNAc(a1-3)]Gal(b1-4)GlcNAc(b1-6)]GalNAc
In short: as §1

[14] = target: Gal(a1-3)Gal(b1-3)GlcNAc(b1-2)Man(a1-3)[Gal(a1-3)Gal(b1-3)GlcNAc(b1-2)Man(a1-6)]Man(b1-4)GlcNAc(b1-4)GlcNAc
In short: as §1

[15] = target: Gal(a1-3)Gal(b1-4)GlcNAc(b1-2)Man
In short: as §1

[16] = target: Gal(a1-3)Gal(b1-4)GlcNAc(b1-3)GalNAc
In short: as §1

[17] = target: Gal(a1-3)[Gal(a1-4)]Gal(b1-4)GlcNAc
In short: as §1

[18] = target: Gal(b1-3)GalNAc(a1-3)[Fuc(a1-2)]Gal(b1-4)Glc
In short: as §1

[19] = target: Gal(b1-3)GalNAc(b1-3)Gal(a1-4)Gal(b1-4)Glc
In short: as §1

Gal(b1-3)GlcNAc(b1-2)Man = target: Gal(b1-3)GlcNAc(b1-2)Man
In short: as §1

[20] = target: Gal(b1-3)GlcNAc(b1-2)[Gal(b1-3)GlcNAc(b1-6)]Man(a1-6)[Gal(b1-3)GlcNAc(b1-2)Man(a1-3)]Man(b1-4)GlcNAc(b1-4)GlcNAc
In short: as §1

[21] = target: Gal(b1-3)GlcNAc(b1-6)Gal(b1-4)GlcNAc
In short: as §1

[22] = target: Gal(b1-3)[Neu5Ac(b2-6)]GalNAc
In short: as §1

[23] = target: Gal(b1-4)GlcNAc(b1-2)Man(a1-3)Man(b1-4)GlcNAc(b1-4)GlcNAc
In short: as §1

[24] = target: Gal(b1-4)GlcNAc(b1-2)Man(a1-3)[GlcNAc(b1-2)Man(a1-6)]Man(b1-4)GlcNAc(b1-4)GlcNAc
In short: as §1

[25] = target: Gal(b1-4)GlcNAc(b1-2)Man(a1-6)[Man(a1-3)]Man(b1-4)GlcNAc(b1-4)GlcNAc
In short: as §1

[26] = target: Gal(b1-4)GlcNAc(b1-2)[Gal(b1-4)GlcNAc(b1-6)]Man(a1-6)[GlcNAc(b1-4)][Gal(b1-4)GlcNAc(b1-2)Man(a1-3)]Man(b1-4)GlcNAc(b1-4)GlcNAc
In short: as §1

[27] = target: Gal(b1-4)GlcNAc(b1-3)Gal(b1-4)Glc
In short: as §1

[28] = target: Gal(b1-4)GlcNAc(b1-3)Gal(b1-4)GlcNAc
In short: as §1

B1: SBD-G4S3-Fc (protein)
chain: MASIPSSASVQLDSYNYDGSTFSGKIYVKNIAYSKKVTVVYADGSDNWNNNGNIIAASFSGPISGSNYEYWTFSASVKGIKEFYIKYEVSGKTYYDNNNSANYQVSTGGGGSGGGGSGGGGSEFVPRDCGCKPCICTVPEVSSVFIFPPKPKDVLTITLTPKVTCVVVDISKDDPEVQFSWFVDDVEVHTAQTQPREEQFNSTFRSVSELPIMHQDWLNGKEFKCRVNSAAFPAPIEKTISKTKGRPKAPQVYTIPPPKEQMAKDKVSLTCMITDFFPEDITVEWQWNGQPAENYKNTQPIMDTDGSYFVYSKLNVQKSNWEAGNTFTCSVLHEGLHNHHTEKSLSHSPGAA
[1]
  glycan array binding signal (z-score): -0.249
[2]
  glycan array binding signal (z-score): -0.478
[3]
  glycan array binding signal (z-score): -0.371
[4]
  glycan array binding signal (z-score): 0.339
Fuc(a1-2)Gal(b1-4)GlcNAc
  glycan array binding signal (z-score): -0.284
[5]
  glycan array binding signal (z-score): 1.23
[6]
  glycan array binding signal (z-score): -0.034
[7]
  glycan array binding signal (z-score): 0.134
[8]
  glycan array binding signal (z-score): 0.32
[9]
  glycan array binding signal (z-score): -0.203
[10]
  glycan array binding signal (z-score): 5.6
[11]
  glycan array binding signal (z-score): 0.07
[12]
  glycan array binding signal (z-score): 0.007
[13]
  glycan array binding signal (z-score): -0.2
[14]
  glycan array binding signal (z-score): 1.16
[15]
  glycan array binding signal (z-score): -0.234
[16]
  glycan array binding signal (z-score): 0.357
[17]
  glycan array binding signal (z-score): 1.33
[18]
  glycan array binding signal (z-score): -0.267
[19]
  glycan array binding signal (z-score): 0.103
Gal(b1-3)GlcNAc(b1-2)Man
  glycan array binding signal (z-score): -0.388
[20]
  glycan array binding signal (z-score): -0.089
[21]
  glycan array binding signal (z-score): -0.401
[22]
  glycan array binding signal (z-score): -0.146
[23]
  glycan array binding signal (z-score): 0.225
[24]
  glycan array binding signal (z-score): -0.37
[25]
  glycan array binding signal (z-score): 0.054
[26]
  glycan array binding signal (z-score): 0.227
[27]
  glycan array binding signal (z-score): -0.301
[28]
  glycan array binding signal (z-score): -0.054
